The nature of test [1]: qHTS for Inhibitors of the vitamin D receptor (VDR): Hit Validation using a Texas Red Assay (AID 602201). Further: potency means the concentration at half of the fitted maximal effect. The essentials: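 Fluorescence polarization (Ex 595/Em 615 nm) of Texas Red (7 nM) with 1.5 uM VDR-LBD and LG19078 (final concentrations). Compounds were incubated for 2 hours at room temperature.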
A general note: qHTS replaces the single test concentration by a dilution series.

For test [2], the target named is Rap guanine nucleotide exchange factor 3 (Homo sapiens) (UniProt O95398). Description: Confirmatory qHTS for antagonist of cAMP-regulated guanine nucleotide exchange factor 3 (EPAC1) (AID 1645880). Further: nearly all actives have a fitted effect of over 55% in size. Further: potency means the concentration at half of the fitted maximal effect.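 On activity, negative = inhibition: plate controls were DMSO only for no effect and full effect of the ATA control for full effect.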 Particulars: EPAC1 Rap1B-BODIPY-GDP exchange, fluorescence; activity, negative = inhibition: at 115 µM (top of the series). The essentials: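 Released BODIPY-GDP fluoresces less than Rap1-bound BODIPY-GDP; the signal is followed at 480/540 nm at 5-min intervals over 30 min, after 5 min at room temperature. Reactions contain 100 nM EPAC1, 250 nM RAP1B-BODIPY-GDP and 50 uM GDP; results are normalized to ATA and DMSO.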
Chain of Rap guanine nucleotide exchange factor 3 (Homo sapiens) (O95398 whole entry, looked up): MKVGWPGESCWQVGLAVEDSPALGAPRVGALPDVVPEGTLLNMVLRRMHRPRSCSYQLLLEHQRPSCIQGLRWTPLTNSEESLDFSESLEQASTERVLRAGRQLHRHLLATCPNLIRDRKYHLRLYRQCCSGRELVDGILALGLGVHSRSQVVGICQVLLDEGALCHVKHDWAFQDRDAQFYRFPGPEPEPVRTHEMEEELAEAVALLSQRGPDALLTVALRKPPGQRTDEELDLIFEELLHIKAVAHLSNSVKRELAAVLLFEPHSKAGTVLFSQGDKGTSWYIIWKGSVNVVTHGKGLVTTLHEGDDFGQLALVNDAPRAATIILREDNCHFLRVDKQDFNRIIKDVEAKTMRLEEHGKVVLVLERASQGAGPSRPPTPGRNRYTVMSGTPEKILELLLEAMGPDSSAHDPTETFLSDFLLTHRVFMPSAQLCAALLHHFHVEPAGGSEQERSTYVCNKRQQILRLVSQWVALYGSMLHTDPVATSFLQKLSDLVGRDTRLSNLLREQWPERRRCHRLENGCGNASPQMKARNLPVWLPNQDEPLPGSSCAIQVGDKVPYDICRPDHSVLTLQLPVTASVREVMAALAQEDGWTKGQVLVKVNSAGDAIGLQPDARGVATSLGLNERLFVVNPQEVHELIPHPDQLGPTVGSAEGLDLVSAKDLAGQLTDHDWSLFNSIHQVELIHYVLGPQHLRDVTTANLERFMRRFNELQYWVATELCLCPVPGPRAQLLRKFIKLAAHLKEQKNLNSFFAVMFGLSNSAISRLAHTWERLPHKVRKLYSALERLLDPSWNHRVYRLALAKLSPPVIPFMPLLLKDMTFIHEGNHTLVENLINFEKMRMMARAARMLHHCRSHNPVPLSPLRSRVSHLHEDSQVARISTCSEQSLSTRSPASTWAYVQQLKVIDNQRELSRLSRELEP

The target is the same in test [3]. Kind of test: Confirmatory qHTS for agonist of cAMP-regulated guanine nucleotide exchange factor 3 (EPAC1) (AID 1645881). Further: nearly all actives have a fitted effect of over 75% in size. Further: potency means the concentration at half of the fitted maximal effect.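 On activation: EPAC1 catalysed release of BODIPY-GDP from Rap1B seen as fluorescence loss; 100% = effect of cAMP agonist control.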
Test [4] deals with Rap guanine nucleotide exchange factor 4 (Homo sapiens) (UniProt Q8WZA2). Kind of test: Confirmatory qHTS for antagonist of cAMP-regulated guanine nucleotide exchange factor 4 (EPAC2) (AID 1645885). Further: nearly all actives have a fitted effect of over 25% in size. Further: potency means the concentration at half of the fitted maximal effect.
Chain of Rap guanine nucleotide exchange factor 4 (Homo sapiens) (Q8WZA2 whole entry, looked up): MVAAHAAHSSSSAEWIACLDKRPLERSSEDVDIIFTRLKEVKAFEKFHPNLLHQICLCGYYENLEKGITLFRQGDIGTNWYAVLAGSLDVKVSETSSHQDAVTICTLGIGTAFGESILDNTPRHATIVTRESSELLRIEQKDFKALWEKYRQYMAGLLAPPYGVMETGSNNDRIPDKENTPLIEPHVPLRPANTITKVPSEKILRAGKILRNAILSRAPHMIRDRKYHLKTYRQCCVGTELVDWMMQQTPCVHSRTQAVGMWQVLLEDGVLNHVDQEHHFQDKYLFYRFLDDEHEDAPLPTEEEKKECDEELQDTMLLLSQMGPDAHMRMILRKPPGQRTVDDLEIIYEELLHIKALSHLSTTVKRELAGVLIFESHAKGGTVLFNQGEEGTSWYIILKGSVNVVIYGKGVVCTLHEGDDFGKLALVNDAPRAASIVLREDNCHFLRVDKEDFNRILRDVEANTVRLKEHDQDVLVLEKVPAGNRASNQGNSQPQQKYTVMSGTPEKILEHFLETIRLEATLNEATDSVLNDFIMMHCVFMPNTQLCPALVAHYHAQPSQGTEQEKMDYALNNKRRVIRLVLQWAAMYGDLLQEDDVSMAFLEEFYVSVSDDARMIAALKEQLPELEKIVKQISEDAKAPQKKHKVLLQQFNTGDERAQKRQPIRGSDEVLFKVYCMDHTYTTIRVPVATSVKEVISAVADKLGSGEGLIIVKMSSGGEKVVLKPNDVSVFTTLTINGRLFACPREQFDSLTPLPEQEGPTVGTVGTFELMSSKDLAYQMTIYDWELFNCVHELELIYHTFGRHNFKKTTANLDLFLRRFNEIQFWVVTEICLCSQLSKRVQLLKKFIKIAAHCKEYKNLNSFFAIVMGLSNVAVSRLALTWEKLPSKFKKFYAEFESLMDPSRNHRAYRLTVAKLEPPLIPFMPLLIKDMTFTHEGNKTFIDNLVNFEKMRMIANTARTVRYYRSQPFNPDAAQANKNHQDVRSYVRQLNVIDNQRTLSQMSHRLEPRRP
For test [5], the target named is Rap guanine nucleotide exchange factor 3 (Homo sapiens) (UniProt O95398). Description: Counterscreen qHTS for antagonist of cAMP-regulated guanine nucleotide exchange factor 3 (EPAC1) (AID 1645888). Further: % of control where 0% means no effect. The gist of the method: (§1)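 Measured: fluorescence of BODIPY-GDP bound to Rap1B, which falls as exchange proceeds. Conditions include 50 uM competing GDP, 5 and 30 min reads, and a later cAMP challenge for antagonist detection.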
(Counterscreens check selectivity or assay interference.)

Test [6] has the same target. Description: Counterscreen qHTS for agonist of cAMP-regulated guanine nucleotide exchange factor 3 (EPAC1) (AID 1645889). Further: nearly all actives have a fitted effect of over 40% in size. Further: potency means the concentration at half of the fitted maximal effect. On activation: % of control where 0% means no effect. The gist of the method: as §1
In test [7] the target is Tumor susceptibility gene 101 protein (Homo sapiens) (UniProt Q99816). Kind of test: qHTS Assay for Iinhibitors of HIV-1 Budding by Blocking the Interaction of PTAP/TSG101: Hit Validation (AID 651600). Further: nearly all actives have a fitted effect of over 70% in size. Further: potency means the concentration at half of the fitted maximal effect. The gist of the method:
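Compounds are added to the Tsg101 binding domain (10 uM final) in pH 7.5 HEPES buffer. FITC-PTAP peptide follows at 50 nM final. After 20 min at r.t., polarized FITC emission is measured.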

Test [8] in a line: AP1 Signaling Pathway (AID 357; active means well fitted curve in either direction with a large enough effect, not every such curve was filed as active;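 further: ME-180 reporter cells stimulated with EGF at its EC50 level; on the % scale 0 is the no-effect control and ±100 the full control effect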). The conditions noted are these: ME-180 (cervical carcinoma) AP-1-bla reporter, EGF-induced, beta-lactamase ratio, 5 h; at 7.69 µM (top of the series) unless noted. The gist of the method:
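First, ME-180 AP-1-bla cells were cultured overnight at 37 °C in low-serum Opti-MEM. Next, titrated compounds with EC50 EGF were incubated 5 hours. Finally, CCF4 was added for 2.5 hours and the 460/530 nm ratio recorded.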

Test [9] concerns the target Cytochrome P450 1A2 (Homo sapiens) (UniProt P05177). Kind of test: p450-cyp1a2 (AID 410; calls by dose curve; further: potency means the concentration at half of the fitted maximal effect). The essentials:
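O-Demethylation of luciferin 6' methyl ether by human CYP1A2 is monitored as luciferase luminescence. Substrate sits at Km (100uM); enzyme is 20nM. Values are scaled to 57 uM furafylline as maximal inhibition.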

Test [10] is described as follows: NFAT Signaling Pathway (AID 444; active means well fitted curve in either direction with a large enough effect, not every such curve was filed as active;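 further: carbachol stimulus at about its EC50 of 1 µM final; on the % scale 0 is the no-effect control and ±100 the full control effect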). The conditions noted are these: Jurkat NFAT-bla M1, carbachol, beta-lactamase ratio, 5 h; at 7.69 µM (top of the series) unless noted. The essentials:
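Jurkat cells carrying an NFAT-driven β-lactamase reporter and co-transfected muscarinic M1 receptor were treated with compound plus carbachol (1 uM final, an EC50 level) for 5 h at 37 °C. CCF4 loading followed for 1 h at RT; 460/530 nm ratio gave %activity.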

Test [11] is described as follows: Stat Signaling Pathway (AID 446; active means well fitted curve in either direction with a large enough effect, not every such curve was filed as active;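 further: ME-180 cervical cancer cells given 40 pM IL-6 alongside compound; SIE-controlled beta-lactamase reporter measured as 460/530 nm FRET emission ratio; on the % scale 0 is the no-effect control and ±100 the full control effect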). The essentials: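 FRET read-out (405 nm excitation, 460/530 nm emission) of a beta-lactamase reporter under a STAT-inducible element in ME-180 cervical carcinoma cells. Cells with compound receive 40 pM IL-6 for 5 h. Values are normalised to AC90 stimulation and AC90 JAK-inhibitor controls.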
For test [12], the target named is Glucocorticoid receptor (Homo sapiens) (UniProt P04150). Kind of test: GR-GFP Redistribution (AID 450;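 active means compounds whose dose series gives a full or clear partial fitted curve of increased nuclear translocation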; further: potency means the concentration at half of the fitted maximal effect). Particulars: U2OS GR-GFP nuclear translocation, laser cytometry, 2 h.
The target of test [13] is Mitogen-activated protein kinase 10 (Mus musculus) (UniProt Q61831). Description: JNK3 AlphaScreen Assay (AID 530; active means well fitted curve in either direction with a large enough effect, not every such curve was filed as active;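 further: kinase came from lysate of stimulated human HepG2 cells; signal reports phosphorylation of biotinylated GST-cJun 1-79 at Ser73 with 10 µM ATP; on the % scale 0 is the no-effect control and ±100 the full control effect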). The gist of the method:
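Phosphorylation of biotinylated GST-cJun(1-79) at Ser73 is measured by AlphaScreen proximity luminescence. Enzyme is JNK3 in HepG2 lysates activated with interleukin-1beta and tumor necrosis factor alpha; ATP is 10 uM final.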

The target in test [14] is 3',5'-cyclic-AMP phosphodiesterase 4B (Homo sapiens) (UniProt Q07343). Description: qHTS Assay for Inhibitors of PDE-IV (AID 607; active means well fitted activation curve with a large enough effect in the main read-out, with a control signal flat, not every such curve was filed as active; further: % of control where 0% means no effect). The essentials:
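Cell-based read-out of cAMP via a modified cyclic nucleotide-gated channel and membrane potential dye (535/590 nm) in HEK293 cells expressing PDE4 endogenously. Compounds tested up to 22.9 uM final; 100 uM RO 20-1724 reference.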

The target of test [15] is Cytochrome P450 2C9 (Homo sapiens) (UniProt P11712). Description: qHTS Assay for Inhibitors and Substrates of Cytochrome P450 2C9 (AID 883). Further: potency means the concentration at half of the fitted maximal effect; nearly all actives have a fitted effect of over 60% in size. The essentials:
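CYP2C9 deoxyluciferin hydroxylation, 37C, 60 min with NADPH regeneration; 10nM enzyme, 100uM Luciferin-H (KM). Glo detection reagent stopped reaction; luminescence normalized to sulphaphenazole (57uM) full inhibition.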

Test [16] addresses Cytochrome P450 3A4 (Homo sapiens) (UniProt P08684). Kind of test: qHTS Assay for Inhibitors and Substrates of Cytochrome P450 3A4 (AID 884). Further: potency means the concentration at half of the fitted maximal effect; nearly all actives have a fitted effect of over 50% in size. The gist of the method: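 Luminescent readout of luciferin produced by CYP3A4 (20 nM) dealkylation of Luciferin-PPXE, 25 uM (its KM). NADPH-driven reaction ran 60 min at RT after 10 min compound preincubation; data scaled to 57 uM ketoconazole as 100% inhibition.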

Test [17] has the same target. Description: qHTS Assay for Activators of Cytochrome P450 3A4 (AID 885). Further: nearly all actives have a fitted effect of over 65% in size. The essentials:
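Luminescent readout of luciferin formed from 25 uM Luciferin-PPXE (KM level) by 20 nM CYP3A4 in 200 mM KPO4, with 60 min NADPH-driven reaction at room temperature after 10 min compound exposure. Ketoconazole (57 uM) defined 100% inhibition.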

In test [18] the target is Cytochrome P450 2D6 (Homo sapiens) (UniProt P10635). Kind of test: qHTS Assay for Inhibitors and Substrates of Cytochrome P450 2D6 (AID 891). Further: potency means the concentration at half of the fitted maximal effect; nearly all actives have a fitted effect of over 60% in size. The essentials:
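Luminescent read-out of luciferin formed by 5 nM human CYP2D6 demethylating 30 uM Luciferin-ME EGE (Km level) over 60 min at room temperature after NADPH regeneration addition. Data normalized to full inhibition by 1.43 uM quinidine.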

Test [19] addresses Cytochrome P450 2C19 (Homo sapiens) (UniProt P33261). Description: qHTS Assay for Inhibitors and Substrates of Cytochrome P450 2C19 (AID 899). Further: potency means the concentration at half of the fitted maximal effect; nearly all actives have a fitted effect of over 60% in size. The gist of the method: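 In 50mM KPO4, the reaction held 5nM enzyme and KM-level (10uM) Luciferin-H EGE; it ran 60 min at 37C after NADPH regeneration and a 10 min compound preincubation. Luminescence values were scaled to 57uM ketoconazole as complete inhibition.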

Test [20] addresses Dual specificity protein kinase CLK4 (Homo sapiens) (UniProt Q9HAZ1). Description: qHTS Assay for Inhibitors of CDC-like Kinase 4 (Kinase-Glo Assay) (AID 1770). Further: potency means the concentration at half of the fitted maximal effect; nearly all actives have a fitted effect of over 65% in size. The gist of the method:
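Substrate mix (RS peptide 100 uM, ATP 1 uM) dispensed, compound pinned in, then Clk4 added to 25 nM final. Incubated 4.5 h at RT; Kinase-Glo reagent added, luminescence read after 5 min.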

The target is the same in test [21]. Description: qHTS Assay for Inhibitors of CDC-like Kinase 4 (ADP-Glo Assay) (AID 1771). Further: potency means the concentration at half of the fitted maximal effect; nearly all actives have a fitted effect of over 70% in size. The gist of the method: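 Compounds are pin-transferred onto substrate mix (100 uM RS peptide, 1 uM ATP), then 25 nM Clk4 is added. After 1 hr at room temperature, ADP-Glo reagent runs 45 min, detection reagent 30 min, then luminescence is read.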
Test [22] shares this target. Kind of test: qHTS Assay for Inhibitors of CDC-like Kinase 4 (ADP-FP Assay) (AID 1795). Further: potency means the concentration at half of the fitted maximal effect; nearly all actives have a fitted effect of over 60% in size. The essentials: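 Clk4 6.25 nM; RS peptide 100 uM; ATP 1 uM; 25 mM Tris pH 7.5, 10 mM MgCl2; 1 h reaction. ADP detected via antibody/orange tracer FP displacement; TG003 positive control.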
For test [23], the target named is Ubiquitin carboxyl-terminal hydrolase 1 (Homo sapiens) (UniProt O94782). Description: Inhibitors of USP1/UAF1: Pilot qHTS (AID 504865).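 Further: rhodamine fluorescence freed from ubiquitin-rhodamine substrate followed over time; top concentration of the series differs between compounds; on the % scale 0 is the no-effect control and ±100 the full control effect; nearly all actives have a fitted effect of over 35% in size.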 The gist of the method: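 In 50mM HEPES pH 7.8 containing 0.5mM EDTA, 1mM TCEP, 0.1 mg/ml BSA and 0.01% Tween-20, 1nM USP1/UAF1 is exposed to compound for 15 min, then Ub-Rho (150nM final) is added and fluorescence is read over time.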

The results in this text go back to PubChem BioAssay (NCATS).

Values without a mark were called inactive. Results filed as inconclusive are left out. Calls of active or inactive are those of the source. Unless noted, the call rests on the fitted dose curve; in most records, active means well fitted curve in the direction sought with a large enough effect; inconclusive means small, poorly fitted or top-dose-only effect, or another doubt; inactive means no such curve, though single readings can be large; an effect the other way counts as inactive or inconclusive.

Chain of Dual specificity protein kinase CLK4 (Homo sapiens) (Q9HAZ1 whole entry, looked up): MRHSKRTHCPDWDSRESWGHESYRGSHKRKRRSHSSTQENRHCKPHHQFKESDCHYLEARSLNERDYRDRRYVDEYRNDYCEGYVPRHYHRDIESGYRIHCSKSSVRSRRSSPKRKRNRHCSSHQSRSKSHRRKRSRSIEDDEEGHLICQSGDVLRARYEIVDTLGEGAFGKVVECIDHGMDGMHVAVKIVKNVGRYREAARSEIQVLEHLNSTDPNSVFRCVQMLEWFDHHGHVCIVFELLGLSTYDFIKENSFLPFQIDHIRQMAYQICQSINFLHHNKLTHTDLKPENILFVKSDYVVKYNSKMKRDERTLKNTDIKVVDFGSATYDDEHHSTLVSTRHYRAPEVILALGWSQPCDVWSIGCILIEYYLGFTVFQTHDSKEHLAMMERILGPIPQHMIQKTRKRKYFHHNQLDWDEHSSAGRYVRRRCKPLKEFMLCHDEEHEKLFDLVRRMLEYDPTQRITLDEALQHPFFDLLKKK
Chain of Tumor susceptibility gene 101 protein (Homo sapiens) (Q99816 whole entry, looked up, the tested form may be a part): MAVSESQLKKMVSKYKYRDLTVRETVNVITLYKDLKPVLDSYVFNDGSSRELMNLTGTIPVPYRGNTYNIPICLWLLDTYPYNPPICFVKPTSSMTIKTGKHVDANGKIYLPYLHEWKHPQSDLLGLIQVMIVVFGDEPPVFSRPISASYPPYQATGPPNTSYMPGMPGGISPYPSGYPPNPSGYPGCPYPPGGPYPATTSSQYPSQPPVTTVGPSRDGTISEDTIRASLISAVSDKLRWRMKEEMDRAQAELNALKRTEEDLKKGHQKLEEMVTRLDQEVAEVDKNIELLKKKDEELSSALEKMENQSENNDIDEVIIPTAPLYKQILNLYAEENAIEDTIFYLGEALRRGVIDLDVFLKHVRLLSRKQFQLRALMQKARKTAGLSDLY
Chain of Cytochrome P450 3A4 (Homo sapiens) (P08684 whole entry, looked up): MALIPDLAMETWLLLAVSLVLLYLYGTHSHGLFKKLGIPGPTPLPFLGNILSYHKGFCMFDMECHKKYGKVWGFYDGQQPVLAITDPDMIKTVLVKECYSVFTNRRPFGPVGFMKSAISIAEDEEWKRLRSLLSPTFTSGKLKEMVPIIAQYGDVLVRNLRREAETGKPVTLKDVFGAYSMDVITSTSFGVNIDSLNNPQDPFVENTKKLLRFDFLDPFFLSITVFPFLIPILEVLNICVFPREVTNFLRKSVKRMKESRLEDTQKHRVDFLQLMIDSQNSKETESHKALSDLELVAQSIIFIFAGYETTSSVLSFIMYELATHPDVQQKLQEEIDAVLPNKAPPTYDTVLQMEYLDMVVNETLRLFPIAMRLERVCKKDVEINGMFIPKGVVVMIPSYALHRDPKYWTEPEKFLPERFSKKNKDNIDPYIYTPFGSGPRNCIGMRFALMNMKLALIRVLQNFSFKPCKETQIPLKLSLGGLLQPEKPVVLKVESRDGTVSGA
Chain of Cytochrome P450 2C19 (Homo sapiens) (P33261 whole entry, looked up): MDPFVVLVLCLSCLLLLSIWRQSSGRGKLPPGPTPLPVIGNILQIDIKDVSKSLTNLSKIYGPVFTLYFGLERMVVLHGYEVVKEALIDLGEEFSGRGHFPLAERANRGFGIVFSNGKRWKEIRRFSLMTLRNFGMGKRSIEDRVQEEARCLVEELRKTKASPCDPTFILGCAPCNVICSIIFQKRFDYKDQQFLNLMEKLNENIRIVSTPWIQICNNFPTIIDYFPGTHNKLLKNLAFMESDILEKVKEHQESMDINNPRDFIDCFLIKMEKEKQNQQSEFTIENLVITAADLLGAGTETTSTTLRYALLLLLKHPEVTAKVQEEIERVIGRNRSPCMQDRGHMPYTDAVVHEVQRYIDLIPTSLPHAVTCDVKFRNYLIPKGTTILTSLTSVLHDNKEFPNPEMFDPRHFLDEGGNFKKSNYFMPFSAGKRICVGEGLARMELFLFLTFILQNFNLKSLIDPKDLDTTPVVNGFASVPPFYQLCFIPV
Chain of Cytochrome P450 1A2 (Homo sapiens) (P05177 whole entry, looked up): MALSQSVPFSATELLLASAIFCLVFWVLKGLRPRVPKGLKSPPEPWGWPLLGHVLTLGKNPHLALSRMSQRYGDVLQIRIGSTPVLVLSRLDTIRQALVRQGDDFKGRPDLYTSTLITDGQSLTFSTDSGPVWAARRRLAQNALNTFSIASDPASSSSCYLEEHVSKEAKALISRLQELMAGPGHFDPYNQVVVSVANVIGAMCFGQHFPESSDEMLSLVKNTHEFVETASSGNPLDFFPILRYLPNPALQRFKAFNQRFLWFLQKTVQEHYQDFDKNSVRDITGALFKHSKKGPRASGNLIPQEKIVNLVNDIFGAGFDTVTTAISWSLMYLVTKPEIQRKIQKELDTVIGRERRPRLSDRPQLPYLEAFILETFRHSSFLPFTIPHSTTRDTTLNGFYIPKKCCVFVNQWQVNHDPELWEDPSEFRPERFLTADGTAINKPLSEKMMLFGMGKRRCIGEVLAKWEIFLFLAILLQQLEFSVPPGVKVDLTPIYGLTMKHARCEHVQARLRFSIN
Chain of 3',5'-cyclic-AMP phosphodiesterase 4B (Homo sapiens) (Q07343 whole entry, looked up): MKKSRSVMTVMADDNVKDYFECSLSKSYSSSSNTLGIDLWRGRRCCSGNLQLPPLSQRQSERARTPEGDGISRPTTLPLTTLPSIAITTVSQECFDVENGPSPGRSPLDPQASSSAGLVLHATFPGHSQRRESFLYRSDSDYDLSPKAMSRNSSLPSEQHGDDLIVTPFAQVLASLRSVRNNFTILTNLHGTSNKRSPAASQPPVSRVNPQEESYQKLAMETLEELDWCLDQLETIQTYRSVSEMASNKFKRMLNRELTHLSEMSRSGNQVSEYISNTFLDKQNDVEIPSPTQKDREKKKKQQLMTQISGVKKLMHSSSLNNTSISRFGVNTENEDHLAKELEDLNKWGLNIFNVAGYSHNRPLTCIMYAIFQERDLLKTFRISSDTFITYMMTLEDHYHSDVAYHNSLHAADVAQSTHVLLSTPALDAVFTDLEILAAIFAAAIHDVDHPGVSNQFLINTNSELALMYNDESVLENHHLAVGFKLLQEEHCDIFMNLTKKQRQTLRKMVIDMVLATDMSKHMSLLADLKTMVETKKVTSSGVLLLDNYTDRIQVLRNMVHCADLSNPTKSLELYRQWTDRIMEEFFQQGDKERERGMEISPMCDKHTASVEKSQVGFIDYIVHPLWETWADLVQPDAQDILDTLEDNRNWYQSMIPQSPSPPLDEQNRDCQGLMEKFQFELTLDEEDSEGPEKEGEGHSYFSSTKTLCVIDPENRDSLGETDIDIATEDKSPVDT

For `COc1cc([N+](=O)[O-])ccc1-c1ccc(/C=C2\C(=O)ON=C2c2ccccc2)o1`, the Potency in [1] was 3.16 µM (active); in test [2] it was 19 µM (active). In addition, the Potency entry in test [3], in test [4], in [5] and in test [6] was “inactive” throughout.
Turning to `CCC(=O)N1CCc2cc(CNC(=O)c3ccccc3C)ccc21`, the Potency entry in test [2], in test [3], in [4], in test [5] and in test [6] was “inactive” each time.
On to `Cc1ccc(C)c(Oc2nnnn2-c2ccccc2)c1`, for which the Potency result in [2], in test [3], in test [4], in test [5] and in [6] was “inactive” throughout.
Take `Nc1cccc2c(O)cc(S(=O)(=O)O)cc12`: the Potency was 18.3 µM (active) in test [7]; 13.5 µM (active) in [2]; 50.1 µM (active) in test [3]; 0.757 µM (active) in [4]; 79.4 µM (active) in test [6]. Further, the Potency result in test [5] was “inactive”.
With `O=S(=O)(c1ccc(Br)c2ccccc12)N1CCCC1`, the Potency entry in test [2], in [3], in test [4], in test [5] and in [6] was “inactive” in each case.
`COc1cc(CN2C(=O)C(C)ON=C2c2ccccc2F)cc(OC)c1` (stereo not given): the Potency entry in test [2], in test [3], in [4], in test [5] and in test [6] was “inactive” throughout.
Consider `COc1ccc2[nH]cc(CCNc3ncncc3-c3ccccc3Cl)c2c1`, for which the activity change, negative = inhibition in [8] is -12.3%; in test [10], -11.6%. For the same compound, the Potency in [9] is 0.631 µM (active); in test [12] it was more than 46 µM; in test [15], 0.199 µM (active); in test [16] it was 0.398 µM (active); in [18], 0.631 µM (active); in test [19], 0.0631 µM (active). Also, the Potency in [20] is 12.6 µM (active); in test [21] it was 10 µM (active); in [22] it was 12.6 µM (active). The outcome in test [11] and in [17] was inactive. In addition, the Potency result in [13], in test [14] and in test [23] was “inactive” in each case.
Regarding `O=C(O)c1ccccc1-c1ccc(/C=C/c2cc(C(F)(F)F)[nH]c(=O)n2)o1`, in [7], the Potency result was “inactive”.
As to `COc1ccc(S(=O)(=O)N2CCCC2)c2ccccc12`, the Potency entry in [2] and in test [3] was “inactive” throughout. Besides, the activity change, negative = inhibition in test [5] was -10.4% [at 30.8 µM]. Moreover, the activation in test [6] was 9.58% [at 30.8 µM].
On to `CCCNC(=O)c1ccc(N2CCC3(CC2)CC(c2ccccc2)=NO3)c(NC(=O)c2ccccc2)c1`, for which the Potency result in [2], in test [3], in test [5] and in test [6] was “inactive” each time.
As for `COC(=O)c1cn(S(=O)(=O)c2ccccc2)c2ccccc12`, the Potency result in [2], in [3] and in test [5] was “inactive” in each case.
On to `Cc1nc(Nc2ccc(Br)cc2Br)c([N+](=O)[O-])c(=O)[nH]1`, for which the Potency result in [2], in [3] and in test [5] was “inactive” each time.
`O=C(c1noc2c1CCc1ccccc1-2)N1CCCc2ccccc21`: the Potency entry in [2], in [3], in [5] and in test [6] was “inactive” throughout.
Take `COc1ccc2ccc3c(c2c1)N=C[C@]1(O3)N(C)c2ccccc2C1(C)C`: the Potency entry in test [2], in test [3] and in test [5] was “inactive” throughout.
